Screening results deposited in PubChem BioAssay by National Center for Advancing Translational Sciences (NCATS).
TDP1 cell noCPT – qHTS for Inhibitors of human tyrosyl-DNA phosphodiesterase 1 (TDP1): qHTS in cells in absence of CPT | DT40 Tdp1-/- hTDP1 cells, no CPT, ATP luminescence, 48 h | Potency, µM (top dose mostly 46.2 µM), inactives show top-dose activity change, negative = growth inhibition, most hits filed as inhibitors | hit rate 15% among 420,000 | AID 686978, 2013; further: potency means the concentration at half of the fitted maximal effect; nearly all actives have a fitted effect of over 55% in size
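Seeded 400 DT40-hTDP1 cells/well (vehicle DMSO, no 20 nM CPT); pinned compounds; ≥48 hr at 37 °C; CellTiter-Glo luminescence as viability measure.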
HT1080-NT tox – kills 2HG-producing HT-1080-NT fibrosarcoma cells. HT-1080-NT fibrosarcoma viability, CellTiter-Glo ATP luminescence, 48 h. Potency, µM (highest dose often 46.1 µM), inactives show at the highest dose activity, negative = less viability, actives largely listed as cytotoxic. hit rate 1.6% among 360,000. AID 686970;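 further: NT is the 2HG producing partner of a matched IDH1 knockdown line; potency means the concentration at half of the fitted maximal effect; 0% = DMSO-treated cells and -100% = media-only wells without cells; nearly all actives have a fitted effect of over 55% in size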
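Luminescent CellTiter-Glo readout after 48 hours of compound exposure at 37 degrees C defined viability of HT-1080-NT cells. Activity was normalized to DMSO wells and cell-free media wells; concentration-response curves were fitted and assigned curve classes.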
12-LOX inh – ALOX12 (human) lipoxygenase inhibition; hit rate 1.1% among 580,000; AID 1671190; purified 12hLO, xylenol orange hydroperoxide absorbance; P18054; Potency, µM (titrated, usually from 108 µM), inactives show at the top dose activity change, negative = inhibition, actives largely listed as inhibitors; further: potency means the concentration at half of the fitted maximal effect
Target sequence (P18054 whole entry, looked up): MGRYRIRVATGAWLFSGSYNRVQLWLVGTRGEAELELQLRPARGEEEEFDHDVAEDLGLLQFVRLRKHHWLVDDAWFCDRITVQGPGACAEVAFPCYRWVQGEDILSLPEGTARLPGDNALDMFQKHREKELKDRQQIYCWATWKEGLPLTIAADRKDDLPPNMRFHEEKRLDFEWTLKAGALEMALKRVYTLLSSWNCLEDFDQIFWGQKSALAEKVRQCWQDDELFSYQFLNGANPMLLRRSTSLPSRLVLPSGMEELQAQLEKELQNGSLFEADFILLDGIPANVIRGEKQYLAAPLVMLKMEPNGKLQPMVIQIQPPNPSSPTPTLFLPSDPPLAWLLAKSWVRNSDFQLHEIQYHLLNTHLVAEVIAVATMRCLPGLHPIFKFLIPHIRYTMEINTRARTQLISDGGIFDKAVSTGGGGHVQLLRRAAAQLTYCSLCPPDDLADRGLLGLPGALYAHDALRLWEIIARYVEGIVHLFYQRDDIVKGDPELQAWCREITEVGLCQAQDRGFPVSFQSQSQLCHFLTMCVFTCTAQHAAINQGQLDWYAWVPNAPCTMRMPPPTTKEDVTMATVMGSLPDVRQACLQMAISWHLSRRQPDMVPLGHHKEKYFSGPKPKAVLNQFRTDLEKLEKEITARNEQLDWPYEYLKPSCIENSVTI
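Purified human 12hLO at 150 nM in 25 mM Hepes, 0.01% Triton X-100, pH 7.0, preincubated 15 min at room temperature with compound. Reaction started with 40 uM arachidonic acid, 30 min at room temperature. Hydroperoxide measured by Fe-xylenol orange, 573/405 nm absorbance ratio.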
IL1B secr inh – blocks inflammasome-driven IL-1 beta release; THP-1 LPS/ATP IL-1B secretion, AlphaLISA, 16 h; stronger effect = lower value; activity change, % at 57.5 µM; hit rate 4.7% among 360,000; AID 743279; in the data active means activity change below about -50%; inconclusive means mostly about -30% to -49%
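THP-1 cells pretreated 1 hr with compounds (up to 57.5 uM final), then stimulated with LPS (250 ng/mL final) plus ATP (1.25 mM final); secreted IL-1B measured by AlphaLISA after 16 hr, decreased signal indicating inhibition.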
HT1080 IDH1KD tx – HT-1080 IDH1 knockdown cell toxicity (counter line). HT-1080 IDH1 knockdown viability, ATP luminescence, 48 h. Potency, µM (titrated, usually from 46.1 µM), inactives show at the top dose activity, negative = toxicity, usual class: cytotoxic. hit rate 2% among 360,000;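 further: potency means the concentration at half of the fitted maximal effect; 0% = DMSO wells and -100% = cell-free medium wells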
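In this qHTS, HT-1080 cells depleted of IDH1 are exposed for 48 h at 37 °C to compound titrations. Toxicity is scored from CellTiter-Glo luminescence, with DMSO as full viability and medium alone as none.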
TDP1 cell CPT – DT40-hTDP1 cell growth loss with CPT. AID 686979. chicken DT40 Tdp1-/-;hTDP1 cells + 20 nM CPT, ATP luminescence, 48 h. Potency, µM (titrated, usually from 46.2 µM), for the others: at the highest dose activity change, negative = growth inhibition, hits mostly inhibitors. hit rate 12% among 420,000; further: potency means the concentration at half of the fitted maximal effect; nearly all actives have a fitted effect of over 55% in size
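Chicken DT40 Tdp1-/- cells complemented with human TDP1, 400 cells/well, exposed to compounds plus 20 nM camptothecin for at least 48 h at 37 C; viability read as ATP content by CellTiter-Glo luminescence.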
The depositor's hits bear a star; [ ] = another dose, or the depositor's remark. The sample as a whole holds a higher share of hits than the screen did. Unless noted, the call rests on the fitted dose curve; in most records, active means well fitted curve in the direction sought with a large enough effect; inconclusive means small, poorly fitted or top-dose-only effect, or another doubt; inactive means no such curve, though single readings can be large; an effect the other way counts as inactive or inconclusive. Unless noted, on the % scale 0 is the no-effect control and ±100 the full control effect.

For CC(=O)NC(C)(c1ccccc1)c1nc(-c2ccc(N(C)C)cc2)cs1 (stereo not drawn) the results were TDP1 cell noCPT 23µM*, HT1080-NT tox 5%, 12-LOX inh inconclusive, IL1B secr inh -3, HT1080 IDH1KD tx inconclusive and TDP1 cell CPT 16µM*.
For COc1cc(C(=O)N/N=C/c2cc([N+](=O)[O-])cs2)cc(OC)c1OC the results were TDP1 cell noCPT 1µM*, HT1080-NT tox 2.9µM*, 12-LOX inh 18%, IL1B secr inh 22, HT1080 IDH1KD tx 1.5µM* and TDP1 cell CPT 0.82µM*.
Screening Cc1noc2ncnc(SCc3ccc(C(F)(F)F)cc3)c12 returned TDP1 cell noCPT 16µM*, HT1080-NT tox 0%, 12-LOX inh 88%, IL1B secr inh inconclusive, HT1080 IDH1KD tx -13% and TDP1 cell CPT inconclusive.
Screening Cc1ccc(/C=C/C(=O)N(Cc2cccs2)C2CCS(=O)(=O)C2)cc1 (stereo not drawn) returned TDP1 cell noCPT 21µM*, HT1080-NT tox -2%, 12-LOX inh 30%, IL1B secr inh -27, HT1080 IDH1KD tx 7% and TDP1 cell CPT inconclusive.
`COP(=O)(OC)c1nc(-c2ccc(C)cc2)oc1N1CCOCC1` gave 12-LOX inh 24%.
Cc1csc(NC(=O)CCS(=O)(=O)c2ccc(Br)cc2)n1 was read as TDP1 cell noCPT 23µM*, HT1080-NT tox -2%, 12-LOX inh 14%, IL1B secr inh 15, HT1080 IDH1KD tx -6% and TDP1 cell CPT inconclusive.
`C#CCOCCOCCOCCNc1nc(N2CCN(C(=O)CCCCCCCCCCNC(=O)[C@H]([C@@H](C)CC)n3cc(CCCCN=C(N)N)nn3)CC2)nc(N2CCN(C(=O)CCCCCCCCCCNC(=O)[C@H](CCCCN)n3cc(C)nn3)CC2)n1` gave TDP1 cell noCPT 8.2µM*, HT1080-NT tox inconclusive, IL1B secr inh -112*, HT1080 IDH1KD tx inconclusive and TDP1 cell CPT 23µM*.
For C[C@H](CO)N1C[C@H](C)[C@@H](CN(C)Cc2ccncc2)Oc2c(NC(=O)CCCCCC(=O)Nc3ccccc3N)cccc2C1=O the results were TDP1 cell noCPT 23µM*, HT1080-NT tox 3%, 12-LOX inh -9%, IL1B secr inh 1, HT1080 IDH1KD tx 6% and TDP1 cell CPT inconclusive.
Screening CN(Cc1ccccc1C(F)(F)F)Cc1ccnn1C returned 12-LOX inh 47%[176 µM].
`COc1ccc2cc(C(=O)/C=C/c3ccc(C(=O)O)cc3)ccc2c1` gave 12-LOX inh -21%.
CCCCNC1=CC(=O)C(NCCCC)=CC1=O was read as TDP1 cell noCPT 16µM*, HT1080-NT tox -22%, 12-LOX inh 4%, IL1B secr inh -1, HT1080 IDH1KD tx -17% and TDP1 cell CPT 23µM*.
Screening COCc1ncc(C)n1CCNC(=O)c1cc(-c2ccc(C)cc2)n[nH]1 returned 12-LOX inh 103%.
`CC(=O)C1=C(C)N(Cc2ccc(Cl)cc2)C(=S)NC1c1ccc(Cl)cc1` (stereo not drawn) gave 12-LOX inh 45µM*.
`O=C1/C(=C\c2ccco2)CCC/C1=C\c1ccco1` gave TDP1 cell noCPT inconclusive, HT1080-NT tox 9%, 12-LOX inh 25µM*, IL1B secr inh -64*, HT1080 IDH1KD tx -5% and TDP1 cell CPT 16µM*.
`COc1ccc(CNC(=O)C2CCN(c3nnc(-n4c(C)ccc4C)s3)CC2)c(OC)c1` gave TDP1 cell noCPT 16µM*, 12-LOX inh -7% and TDP1 cell CPT inconclusive.
`CNC(=S)N1N=C(c2ccc(OC)cc2)CC1c1ccccc1Cl` (stereo not drawn) gave TDP1 cell noCPT inconclusive, HT1080-NT tox 0%, 12-LOX inh 11%, IL1B secr inh -24, HT1080 IDH1KD tx -2% and TDP1 cell CPT inconclusive.
For O=C(NC1CC1)c1cc(-c2ccc(Cl)c(Cl)c2)nc2ccccc12 the results were 12-LOX inh 1%.
Screening Cc1ccc(NC(=O)CCn2c(=O)c3cccn3c3ccccc32)cc1C returned TDP1 cell noCPT 18µM*, HT1080-NT tox -22%, 12-LOX inh 1%, IL1B secr inh 61, HT1080 IDH1KD tx -12% and TDP1 cell CPT inconclusive.
CCOC(=O)Cc1c(C)nc2c(-c3ccccc3)cnn2c1C was read as TDP1 cell noCPT -23%, HT1080-NT tox -3%, 12-LOX inh 8%, IL1B secr inh 0, HT1080 IDH1KD tx -10% and TDP1 cell CPT inconclusive.
`Cc1ccccc1-c1cc(C(=O)NC2CCCCCC2)c2cccc(Cl)c2n1` gave 12-LOX inh 11%.
Screening O=C(CCC(=O)OCc1ccc(Br)cc1)Nc1ccccc1 returned TDP1 cell noCPT inconclusive, HT1080-NT tox 2%, 12-LOX inh 13%, IL1B secr inh 2, HT1080 IDH1KD tx 7% and TDP1 cell CPT 16µM*.
NNC(=O)COc1ccc2oc3c(c2c1)CCCC3 was read as TDP1 cell noCPT -4%, HT1080-NT tox -6%, 12-LOX inh 15%, IL1B secr inh 2, HT1080 IDH1KD tx -5% and TDP1 cell CPT -3%.
Screening CC(C)(C)c1ccccc1NC(=S)NC1CCCCC1 returned TDP1 cell noCPT 18µM*, HT1080-NT tox 11%, 12-LOX inh 40µM*, IL1B secr inh 2, HT1080 IDH1KD tx -1% and TDP1 cell CPT inconclusive.
For CCN1C(=O)[C@H]2[C@@H](c3ccc(-c4ccc(OC)cc4)c(OC)c3)N[C@@](Cc3ccccc3)(C(=O)OC)[C@H]2C1=O the results were TDP1 cell noCPT inconclusive, HT1080-NT tox 10%, 12-LOX inh inconclusive, IL1B secr inh -16, HT1080 IDH1KD tx 2% and TDP1 cell CPT inconclusive.
`NC(=O)C1CCN(C(=O)Cn2ccc3c(Cl)cccc32)CC1` gave 12-LOX inh 0%.
C=CCn1c(SCc2coc(-c3ccc(C)cc3)n2)nnc1C1CCS(=O)(=O)C1 (stereo not drawn) was read as 12-LOX inh -5%.
`CCC(CC)C(=O)Nc1c(C(=O)N2CCN(c3ccccc3F)CC2)oc2ccccc12` gave TDP1 cell noCPT 10µM*, 12-LOX inh -14% and TDP1 cell CPT 15µM*.
Screening COc1ccc2cc(/C=N/O)c(Cl)nc2c1 returned TDP1 cell noCPT inconclusive, HT1080-NT tox -16%, 12-LOX inh -6%, IL1B secr inh -16, HT1080 IDH1KD tx -9% and TDP1 cell CPT -15%.
`Cc1nc(-c2ccc(F)cc2)c(CC(=O)N2CCN(S(=O)(=O)c3cccc(F)c3)CC2)s1` gave TDP1 cell noCPT 15µM*, HT1080-NT tox -6%, 12-LOX inh inconclusive, IL1B secr inh -2, HT1080 IDH1KD tx -2% and TDP1 cell CPT 21µM*.
CC(C)Cn1c(N)c(C(=O)COC(=O)c2cccn2C)c(=O)n(C)c1=O was read as TDP1 cell noCPT 16µM*, HT1080-NT tox 1%, 12-LOX inh 88%, IL1B secr inh -21, HT1080 IDH1KD tx 0% and TDP1 cell CPT 15µM*.
